Screening data as filed in PubChem.
TROY signal inh = inhibitors of TROY-dependent NF-kB signaling; AID 1347056; 0.98% of 360,000 active; Q293 LMP1-TROYcd NF-kB luciferase reporter, 4 h; inhibition, % at 10 µM;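 active means compounds whose plate-normalised and pattern-corrected inhibition of the luciferase reporter signal at the single screening dose is 50% or more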
HSF-1 act = increases HSF-1 driven luciferase reporter signal. NIH3T3-HGL HSF-1 luciferase reporter, MG132, 8 h; 100% = twice DMSO control signal. activation, % at 9 µM. 1.7% of 300,000 active. AID 504408;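 active means mean replicate activation of at least 50% with a set share of replicates each reaching 50%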;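 further: 0% = median of the neutral control wells and 100% = twice that signal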
LGR2 inh = Drosophila LGR2 receptor signaling inhibition. HEK293 LGR2, CRE-luciferase, bursicon-stimulated, 4 h. inhibition, % at 9.99 µM. 0.35% of 380,000 active;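 active means drop in luminescence signal, shown as inhibition above about 50% in the replicate tests, limit read from the data, passing the limit was not always enough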;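 further: agonist challenge used bursicon conditioned medium at about half maximal strength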
TWEAK Fn14 block = blocks TWEAK-Fn14 interaction in a reporter cell assay; 2% of 360,000 active; TWEAK-stimulated Fn14 reporter cells, luciferase luminescence, 8 h; inhibition, % at 10 µM; in the data active means inhibition above about 50%
HSF1 inh = HSF1 inhibition; NIH3T3-HGL HSE-luciferase, MG132-induced, luminescence 8 h; hits give low values; activity change, negative = inhibition, % at 7.5 µM (by protocol); 0.77% of 300,000 active; AID 2098;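 active means more than half of replicate wells show activity change below -50%, luminescence cut by over half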;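 further: luciferase reports HSF-1 transcriptional activity via heat shock element; 0% = median of DMSO wells and -100% = zero luminescence signal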
LMP1 NFkB inh = reduces LMP1-driven NF-kappaB luciferase signal | LMP1-induced NF-kappaB luciferase reporter cells, luminescence | inhibition, % at 12.5 µM | 0.69% of 350,000 active | AID 504558; in the data active means inhibition above about 41%;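 further: 0% = neutral control wells and 100% = reference inhibitor control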
The depositor's hits bear a star; . = no result given; ! = a repeat was not active. Only some compounds are listed: those with a hit (about 3.6% of all), similar ones and a draw of the others.

SMILES	TROY signal inh	HSF-1 act	LGR2 inh	TWEAK Fn14 block	HSF1 inh	LMP1 NFkB inh
CN(C)Cc1c(O)ccc2cc(-c3nc4ccccc4n3C)c(=O)oc12	21.1	-6.3	2.7	55.6*	-11.6	1.5
O=C(c1ccc(Cl)cc1)N1CCN(c2ccnc3cc(Cl)ccc23)CC1	34.2	3.7	19.5	-0.6	-4.2	49.6*
CCOc1cc(C2NN=C(c3ccccc3)S2)ccc1OCc1ccc(F)cc1 (stereo unspecified)	-43.9	56.4*	.	-28.9	29.5	-21.8
C=CC[n+]1ccc(/C=C2\C=Cc3cc(C)ccc3N2CC)c2ccccc21	50.2*	.	.	17.7	.	56.5*
O=C(C1CC1)N1C[C@H]2[C@@H](c3ccccc31)[C@H](CO)N2C(=O)c1ccccn1	.	.	7.8	.	.	.
Nc1ncnc2c(C3OC(CO)C(O)C3O)c[nH]c12 (stereo unspecified)	70.7*	90.8*	100.5*	100.6*	90.8*	91.8*
O=C(C[C@@H]1CC[C@H]2[C@@H](COC[C@@H](O)CN2CCc2ccccc2)O1)NCc1ccc(F)cc1	.	.	12.8	.	.	.
COc1ccc(Cl)cc1Nc1nnc(-c2ccncc2)s1	5.2	18.4	11.7	-7.7	6.5	4.0
Cc1ccc2[nH]c(=O)c(CN(CCc3ccccc3)C(c3nnnn3Cc3ccco3)C(C)C)cc2c1 (stereo unspecified)	-11.4	81.7*	-1.9	11.5	67.2	3.3
COc1cccc(NC(=S)N(CCCN2CCN(C)CC2)Cc2ccco2)c1	-0.1	61.0*	0.9	4.0	21.0	-6.1
c1ccc(CSc2nnc(-c3cccs3)o2)cc1	-80.6	10.7	-17.6	-37.3	15.0	-18.5
CN(C)CC(=O)N1[C@H](CO)[C@@H](c2ccccc2)C12CN(C(=O)c1ccccc1)C2	.	.	-3.9	.	.	.
O=C(C[C@H]1C=C[C@@H](NC(=O)CN2CCOCC2)[C@@H](CO)O1)NC1CCCCC1	.	.	-9.8	.	.	.
O=C(c1ccccc1)c1ccc(O)cc1O	-6.4	-4.9	2.1	2.1	-3.5	6.3
CCOC(=O)C(C)Sc1nnc(-c2c[nH]c3ccccc23)n1C (stereo unspecified)	-17.8	-11.1	.	15.2	7.2	2.1
Fc1ccccc1Cn1nnc(-c2ccc3c(c2)OCO3)n1	52.7*	83.4*	.	16.0	52.1	-36.0
O=C(NCCc1ccc([N+](=O)[O-])cc1)c1ccccc1	-7.9	9.5	-23.2	-9.3	7.0	-2.4
COc1ccc(-c2ccc(C(=O)Nc3cccc(NS(C)(=O)=O)c3)c3occc23)c(C)c1	43.1	.	2.7	58.6*	.	.
O=C(COc1ccc2ccc(=O)oc2c1)Nc1cccc(S(=O)(=O)N2CCCCC2)c1	40.6	.	33.3	52.8*	.	8.6
Cc1ccc(OCCCCN2CCC(C)CC2)c(Br)c1	-9.2	-9.3	-1.8	-1.4	-11.9	2.5
Cc1ccc(-c2ccc(=O)[nH]n2)cc1	18.4	55.3*	9.4	-7.8	24.3	3.3
Cc1ccc(Cn2nnc(C(=O)Nc3cc(C)ccc3C)c2N)cc1	0.4	103.6*	.	12.3	61.3	4.8
O=C(C[C@@H]1CC[C@@H](NC(=O)Nc2ccccc2F)[C@@H](CO)O1)NCc1ccccc1	.	.	8.8	.	.	.
C[C@H]1CN([C@@H](C)CO)C(=O)c2cc(NS(=O)(=O)c3ccc(Cl)cc3)ccc2O[C@H]1CN(C)Cc1ccc(C(=O)Nc2ccccc2N)cc1	.	.	-15.2	.	.	.
COc1ccc(NC(=O)c2cc3ccccc3cc2OC)cc1	-44.0	35.7	-67.0	3.5	17.3	-74.2
SMILES	TROY signal inh	HSF-1 act	LGR2 inh	TWEAK Fn14 block	HSF1 inh	LMP1 NFkB inh
O=C(Nc1nc(-c2ccccc2)cs1)c1ccc2c(=O)n3c(nc2c1)CCCCC3	71.4*	-5.8	14.5	106.0*	-1.7	31.6
N#Cc1c(N)n(CCOC(=O)c2cccc(Br)c2)c2nc3ccccc3nc12	69.0*	11.9	.	11.9	18.4	0.3
COc1ccccc1OCc1nc(C#N)c(NCCCn2ccnc2)o1	-1.0	-11.5	7.7	12.2	-6.5	0.6
Cc1noc(C)c1S(=O)(=O)Nc1ccc2c(c1)C(=O)N([C@@H](C)CO)C[C@H](C)[C@@H](CN(C)C(=O)Nc1ccc3c(c1)OCO3)OCCCC[C@H](C)O2	.	.	8.2	.	.	.
O=C(CC1CC1)N1CC(=O)N2[C@H](CO)[C@@H](c3ccc(-c4ccccc4)cc3)[C@@H]2C1	.	.	-0.1	.	.	.
O=C(C1=C(Nc2ccccc2)c2ccccc2S(=O)(=O)N1)c1ccccc1	55.3*	18.3	.	73.6*	0.7	-8.8
O=C(Nc1cccc(S(=O)(=O)N2CCCC2)c1)c1ccc2c(=O)n3c(nc2c1)CCCCC3	27.6	0.8	-0.5	56.5*	-3.7	16.9
O=c1[nH]cnc2c1ncn2[C@@H]1O[C@H](CO)[C@@H](O)[C@H]1O	4.5	3.6	-8.0	-21.9	-4.1	80.5*
COc1ccc(OCC(=O)NNc2nc3ccccc3s2)cc1	78.6*	-25.6	.	3.6	-28.1	-26.5
COc1ccc2ccccc2c1C1CC(=O)N2CN(C3CCCCC3)CSC2=C1C#N (stereo unspecified)	3.1	-63.6	-4.7	4.4	-53.7*	3.2
O=c1cc(-c2ccccc2)nc(Sc2ccc([N+](=O)[O-])cc2[N+](=O)[O-])[nH]1	12.8	28.8	5.9	52.3*	13.4	0.7
Cc1noc(C)c1NC(=O)Nc1ccc2c(c1)C(=O)N([C@H](C)CO)C[C@H](C)[C@@H](CN(C)C(=O)NC(C)C)OCCCC[C@@H](C)O2	.	.	9.0	.	.	.
COc1cc(-n2c(N)c(C(=O)NCc3ccco3)c3nc4ccccc4nc32)cc(OC)c1OC	-16.9	23.3	-3.8	-2.6	13.7	-6.9
CC1C2CC(C/C2=N/NC(=O)c2cccs2)C1(C)C (stereo unspecified)	-23.4	36.7	-14.4	-24.4	14.1	-14.3
Cc1ccc(S(=O)(=O)Nc2ccc3c(c2)C(=O)N([C@H](C)CO)C[C@H](C)[C@H](CN(C)S(=O)(=O)c2cn(C)cn2)OCCCC[C@@H](C)O3)cc1	.	.	-14.1	.	.	.
O=C(Nc1cc(F)ccc1F)N1C[C@@H]2[C@H](c3ccccc31)[C@H](CO)N2Cc1ccncc1	.	.	4.2	.	.	.
O=C(C[C@H]1CC[C@H]2[C@@H](COC[C@H](O)CN2Cc2cc(F)ccc2F)O1)N[C@H]1CCN(Cc2ccccc2)C1	.	.	4.3	.	.	.
CC(C)NC(=O)N(C)C[C@H]1Oc2ccc(NC(=O)Nc3ccc(F)cc3)cc2C(=O)N([C@@H](C)CO)C[C@@H]1C	.	.	0.4	.	.	.
O=C1CCCC2=C1C(c1ccc(Br)cc1)c1c([nH]c(=S)[nH]c1=O)N2 (stereo unspecified)	-9.1	0.0	.	7.1	-5.8	1.5
Cc1cc(C(=O)CSc2nncs2)c(C)n1-c1c(C)n(C)n(-c2ccccc2)c1=O	-1.2	-8.6	.	19.3	-2.8	-10.9
Cc1noc(C)c1S(=O)(=O)Nc1ccc2c(c1)C(=O)N([C@@H](C)CO)C[C@H](C)[C@H](CN(C)Cc1ccncc1)OCCCC[C@@H](C)O2	.	.	34.5	.	.	.
COc1cc(C(=O)Nc2ccc(Nc3ccccc3)cc2)cc(OC)c1OC	10.3	57.9*	11.9	3.2	25.2	5.8
CC1C(=O)N(Cc2cn(CCC3OCCCO3)nn2)CCS(=O)(=O)N1Cc1ccc(-c2ccc(Cl)c(Cl)c2)cc1 (stereo unspecified)	44.9	.	35.1	71.0*	.	6.5
